Where “and” joins values, the source holds several entries; their conditions need not be identical. Equal entries are not always repeated. Records with an inconclusive call do not appear. Calls of active or inactive are those of the source. Unless noted, calls follow the shape of the dose curve; as a rule, active = well fitted curve in the direction sought with a large enough effect; inconclusive = small, poorly fitted or top-dose-only effect, or another doubt; inactive = no such curve, though single readings can be large; an effect the other way counts as inactive or inconclusive.

Results on 6 molecules are retold here after PubChem BioAssay (NCATS).

Assay [1] concerns the target Glucocorticoid receptor (Homo sapiens) (UniProt P04150). Briefly: qHTS assay for small molecule agonists of glucocorticoid receptor signaling (AID 588532; active = well fitted curve in the direction sought with a large enough effect in the signal ratio, with a control signal flat; the % refers to the signal ratio;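 also: 100% = dexamethasone at 0.1 µM and 0% = DMSO only wells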). The conditions noted are these: HeLa MMTV-bla, beta-lactamase ratio, agonist, 18 h; stronger effect = higher value; percent of dexamethasone control, DMSO zero. An outline of the steps:
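HeLa GRE-bla reporter cells; 18 h compound exposure at 37 C; 2 h CCF4 loading at room temperature; fluorescence at 460 and 530 nm; EC50 by Hill equation.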
For orientation: Quantitative high-throughput screening tests each substance at several concentrations.

The target is the same in assay [2]. Briefly: qHTS assay for small molecule antagonists of glucocorticoid receptor signaling (AID 588533; active = well fitted inhibition curve with a large enough effect in the signal ratio, with a control signal flat, not every such curve was filed as active; the % refers to the signal ratio;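 also: cells stimulated with 2 nM dexamethasone as agonist; % is scaled to controls: 0 for no effect and ±100 for the full control effect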). Conditions: HeLa MMTV-bla, GRE beta-lactamase ratio, antagonist mode, 18 h; series mostly up to 76.8 µM. The procedure, abridged: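 Antagonist-mode qHTS: compound titrations added to GRE-bla HeLa cells, then dexamethasone 2 nM final; 18 h, 37 C. CCF4 FRET fluorescence normalized to dexamethasone and DMSO; IC50 from Hill fit.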

A short description of assay [3]: qHTS assay for small molecule antagonists of peroxisome proliferator-activated receptor delta signaling (AID 588535).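 Also: cells co-treated with a PPAR-delta agonist as stimulator during compound exposure.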 Conditions: HEK293T PPARd-UAS-bla, beta-lactamase FRET ratio, 18 h; 460 nm channel. The procedure, abridged: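 Antagonist-mode beta-lactamase reporter (GeneBLAzer PPAR-delta-UAS-bla) in HEK293T cells, 2% charcoal/dextran FBS, 4000 cells/well. Compound titrations, 18 h at 37 C; CCF4 ratio read, IC50 and efficacy from Hill fits.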

Assay [4] deals with Peroxisome proliferator-activated receptor gamma (Homo sapiens) (UniProt P37231). Briefly: qHTS assay for small molecule agonists of peroxisome proliferator-activated receptor gamma signaling (AID 588536; active = well fitted curve in the direction sought with a large enough effect in the signal ratio, with a control signal flat, not every such curve was filed as active; the % refers to the signal ratio;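 also: 0% = DMSO basal wells and 100% = rosiglitazone at 2 µM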). Conditions: HEK293 PPARg-UAS-bla, beta-lactamase ratio, 16 h, percent of rosiglitazone response, DMSO as zero; series mostly up to 76.7 µM. An outline of the steps:
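GeneBLAzer PPAR-gamma-UAS-bla HEK293 cells in 1% charcoal/dextran-treated FBS medium were treated 16 h at 37 C with compounds. Beta-lactamase activity was read by CCF4 ratio (460/530 nm). Response was normalized to 2 uM rosiglitazone (100%) and DMSO, then Hill-fitted for EC50 and efficacy.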

Assay [5] shares this target. Briefly: qHTS assay for small molecule antagonists of peroxisome proliferator-activated receptor gamma signaling (AID 588537; active = well fitted inhibition curve with a large enough effect in the signal ratio, with a control signal flat, not every such curve was filed as active; the % refers to the signal ratio;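 also: reporter cells co-stimulated with 50 nM rosiglitazone agonist during compound treatment; % of control where 0% means no effect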). The conditions noted are these: HEK293 PPARg-UAS-bla, beta-lactamase ratio, antagonist mode; series mostly up to 76.8 µM. An outline of the steps: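 PPARγ-UAS-bla HEK293 cells (3000/well) in 1% charcoal/dextran-stripped FBS are treated with compound, then stimulated with 50 nM rosiglitazone for 16 h at 37 °C. Read-out is CCF4 β-lactamase fluorescence after 2 h at RT. IC50 comes from Hill fits normalised to rosiglitazone and DMSO.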

Assay [6] concerns the target Vitamin D3 receptor (Homo sapiens) (UniProt P11473). The experiment in a line: qHTS assay for small molecule agonists of vitamin D receptor signaling (AID 588543; calls by dose curve;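 also: 0% = DMSO basal and 100% = reference agonist control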). The conditions noted are these: HEK293T VDR-UAS-bla, beta-lactamase ratio, 16 h; series mostly up to 76.8 µM. An outline of the steps:
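Reporter cells (HEK293T, VDR-UAS-bla) were seeded in medium with 2% charcoal-stripped serum and incubated 5 h, then compounds in concentration series were added for 16 h at 37 °C. Stimulation was scaled between DMSO basal and 50 nM 1α,25-dihydroxyvitamin D3.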

The nature of assay [7]: qHTS assay for small molecule agonists of retinoid X receptor alpha signaling (AID 588544). Conditions: HEK293T RXRa-UAS-bla, beta-lactamase reporter, 18 h; 530 nm emission.
The nature of assay [8]: qHTS assay for small molecule antagonists of retinoid X receptor alpha signaling (AID 588546; active = well fitted inhibition curve with a large enough effect in the signal ratio, with a control signal flat, not every such curve was filed as active; the % refers to the signal ratio;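 also: cells stimulated with 9-cis-retinoic acid as agonist; % is scaled to controls: 0 for no effect and ±100 for the full control effect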). Conditions: HEK293T RXRa-UAS-bla, beta-lactamase ratio, antagonist mode; measured here: W530 green channel, cytotoxicity proxy. The procedure, abridged:
(§1)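 Beta-lactamase reporter inhibition, read as CCF4 fluorescence ratio (ex 405, em 460/530 nm) after 2 h at RT. HEK293T UAS-bla cells, 2500/well, were stimulated with 9-cis-RA at 500 or 100 nM final alongside test compound for 18 h at 37 C.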

The target in assay [9] is Retinoic acid receptor RXR-alpha (Homo sapiens) (UniProt P19793). The description is as above. Conditions: HEK293T RXRa-UAS-bla, beta-lactamase ratio, antagonist mode. The procedure, abridged:
as §1

Assay [10] can be described thus: qHTS assay for small molecule activators of the p53 signaling pathway (AID 651743; active = well fitted activation curve with a large enough effect in the signal ratio, not every such curve was filed as active; the % refers to the signal ratio; also: % of control where 0% means no effect). The conditions noted are these: HCT-116 p53RE-bla, beta-lactamase FRET ratio, 16 h; activation: stronger effect = higher value. An outline of the steps: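 p53RE-bla HCT-116 cells carrying a beta-lactamase reporter under p53 response elements were exposed to compounds for 16 hours at 37 C. Reporter activity read as fluorescence after 2 hours at room temperature with LiveBLAzer B/G FRET substrate.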

A short description of assay [11]: qHTS assay for environmental chemicals that activate the Aryl hydrocarbon Receptor (AhR) signaling pathway (AID 651777). Also: % of control where 0% means no effect; nearly all actives have a fitted effect of over 15% in size. The conditions noted are these: 1A2-DRE human hepatoma cells, luciferase, 24 h; activation: stronger effect = higher value. The procedure, abridged:
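Reporter gene assay: hepatoma cells with DRE/CYP1A2-luciferase, 24 hr compound incubation at 37 C, 5% CO2, luminescence after One-Glo (30 min, RT).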

Assay [12] deals with Peroxisome proliferator-activated receptor alpha (Homo sapiens) (UniProt Q07869). The experiment in a line: qHTS assay for small molecule agonists of the peroxisome proliferator-activated receptor alpha (PPARalpha) signaling pathway (AID 651778). Also: potency is read from the fitted curve at half-maximal effect. As to max response: % of control where 0% means no effect. Conditions: PathHunter PPARalpha complementation, chemiluminescence, 6 h; max response: stronger effect = higher value. The procedure, abridged: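 Enzyme-fragment complementation assay in which ligand-bound PPARalpha translocates and forms an active enzyme that generates chemiluminescence. Cells were plated overnight, exposed to compound for 6 hr at 37 C, and then given detection reagent for 60 min at room temperature.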

Assay [13] in a line: qHTS assay for small molecule agonists of the antioxidant response element (ARE) signaling pathway measured by Nrf2-dependant transcriptional activity (AID 720636; active = well fitted curve in the direction sought with a large enough effect in the repeat runs; an effect the other way counts as inactive or inconclusive; also: % of control where 0% means no effect). Conditions: ARE-luc HepG2, Nrf2 luciferase reporter, 16 h; series mostly up to 92.4 µM. The procedure, abridged: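 Nrf2-dependent transcription is measured in ARE-luc HepG2 cells: compound is applied for 16 hr at 37 C after a 6 hr attachment period, and luciferase activity is quantified by luminescence using ONE-Glo.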

Assay [14] can be described thus: qHTS assay for small molecule agonists of the antioxidant response element (ARE) signaling pathway measured by Nrf2-dependant transcriptional activity - cell viability counter screen (AID 720653; active = well fitted curve in the direction sought with a large enough effect in the repeat runs; an effect the other way counts as inactive or inconclusive; also: % is scaled to controls: 0 for no effect and ±100 for the full control effect). The conditions noted are these: ARE-bla HepG2 viability, CellTiter-Glo ATP luminescence, 16 h; max response: stronger effect = lower value. The procedure, abridged:
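ARE-bla HepG2 cells treated with compounds for 16 h at 37C; this counter screen measures viability as intracellular ATP by CellTiter-Glo luminescence after 30 min at room temperature.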

A short description of assay [15]: qHTS assay for cell viability of HEK293 cells (AID 743288). Also: % is scaled to controls: 0 for no effect and ±100 for the full control effect; nearly all actives have a fitted effect of over 50% in size. Conditions: ATP luminescence (CellTiter-Glo), 18 h; max response: stronger effect = lower value. An outline of the steps:
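HEK293 parental, 2,000 cells/well; ≥5 h pre-incubation 37 C; pintool compound addition; 18 h, 37 C; CellTiter-Glo 30 min RT; luminescence read.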

A short description of assay [16]: qHTS assay for cell viability of the p53RE-bla HCT-116 cell line (AID 743292). Also: % is scaled to controls: 0 for no effect and ±100 for the full control effect; nearly all actives have a fitted effect of over 55% in size. Conditions: p53RE-bla HCT-116 viability, ATP luminescence, 16 h; series mostly up to 95 µM. An outline of the steps:
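ATP-based luminescence, 16 h compound exposure at 37 C, p53RE-bla HCT-116 cells at 4,000/well.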

Assay [17] has as its target Thyroid hormone receptor beta (Homo sapiens) (UniProt P10828). Briefly: qHTS assay for small molecule agonists of thyroid hormone receptor beta signaling (AID 588545; calls by dose curve;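 also: 0% = DMSO only and 100% = 10 nM T3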). Conditions: TR-UAS-bla GripTite HEK 293, beta-lactamase ratio, agonist mode, 18 h; series mostly up to 76.7 µM. An outline of the steps: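 Efficacy and EC50 values derive from Hill fits of qHTS titration data, normalized to 10 nM T3 and DMSO-only wells. HEK 293 reporter cells were stimulated for 18 hrs at 37 C, with beta-lactamase activity measured by CCF4 fluorescence.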

Assay [18] in a line: qHTS assay for small molecule activators of the nuclear factor-kappa B (NF-kB) signaling pathway (AID 651749; active = well fitted activation curve with a large enough effect in the signal ratio; the % refers to the signal ratio; also: % of control where 0% means no effect). The conditions noted are these: NF-kB-bla ME-180 cells, beta-lactamase FRET ratio, 16 h; activation: stronger effect = higher value. The procedure, abridged:
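NF-kB-bla ME-180 cells carrying a beta-lactamase reporter under an NF-kB response element, 2,000 cells/well, exposed to compound for 16 hr at 37C; FRET-based beta-lactamase fluorescence read-out of pathway activation.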

The target in assay [19] is Nuclear receptor subfamily 1 group I member 2 (Rattus norvegicus) (UniProt Q9R1A7). The experiment in a line: qHTS assay for small molecule activators of the rat pregnane X receptor (rPXR) signaling pathway (AID 651751; call rule not given here; also: 0% is about no effect). The conditions noted are these: rPXR reporter cells, luciferase (One-Glo), 24 h.
Assay [20] is described as follows: qHTS assay for small molecule activators of the human pregnane X receptor (PXR) signaling pathway (AID 720659; call rule not given here; also: 0% is about no effect). The conditions noted are these: DPX-2 HepG2 CYP3A4-luciferase, 24 h; series mostly up to 92.3 µM.

Peroxisome proliferator-activated receptor alpha (Homo sapiens), sequence (Q07869 whole entry, looked up, the tested form may be a part): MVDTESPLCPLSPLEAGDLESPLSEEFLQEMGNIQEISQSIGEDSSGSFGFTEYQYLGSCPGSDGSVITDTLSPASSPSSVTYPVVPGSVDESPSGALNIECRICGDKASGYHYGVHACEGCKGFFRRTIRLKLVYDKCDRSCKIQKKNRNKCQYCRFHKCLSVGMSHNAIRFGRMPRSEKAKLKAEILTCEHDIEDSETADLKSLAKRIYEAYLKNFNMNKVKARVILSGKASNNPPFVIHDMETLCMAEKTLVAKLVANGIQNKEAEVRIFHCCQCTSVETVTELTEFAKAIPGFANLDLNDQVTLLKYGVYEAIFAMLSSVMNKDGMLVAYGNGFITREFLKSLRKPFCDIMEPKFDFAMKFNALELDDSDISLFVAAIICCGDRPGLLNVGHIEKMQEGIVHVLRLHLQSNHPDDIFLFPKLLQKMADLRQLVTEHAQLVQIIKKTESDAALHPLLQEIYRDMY
Nuclear receptor subfamily 1 group I member 2 (Rattus norvegicus), sequence (Q9R1A7 whole entry, looked up): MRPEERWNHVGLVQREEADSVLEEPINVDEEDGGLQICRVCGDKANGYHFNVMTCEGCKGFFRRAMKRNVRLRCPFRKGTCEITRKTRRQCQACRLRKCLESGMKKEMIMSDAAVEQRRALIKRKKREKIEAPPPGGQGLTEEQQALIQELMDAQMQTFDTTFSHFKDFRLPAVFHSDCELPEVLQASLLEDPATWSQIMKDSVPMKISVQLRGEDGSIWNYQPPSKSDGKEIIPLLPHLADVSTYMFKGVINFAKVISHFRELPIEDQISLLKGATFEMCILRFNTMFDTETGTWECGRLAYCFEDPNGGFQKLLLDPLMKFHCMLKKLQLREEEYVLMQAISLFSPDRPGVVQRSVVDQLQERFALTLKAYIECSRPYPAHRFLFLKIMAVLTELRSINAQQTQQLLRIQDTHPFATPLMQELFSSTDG
Peroxisome proliferator-activated receptor gamma (Homo sapiens), sequence (P37231 whole entry, looked up): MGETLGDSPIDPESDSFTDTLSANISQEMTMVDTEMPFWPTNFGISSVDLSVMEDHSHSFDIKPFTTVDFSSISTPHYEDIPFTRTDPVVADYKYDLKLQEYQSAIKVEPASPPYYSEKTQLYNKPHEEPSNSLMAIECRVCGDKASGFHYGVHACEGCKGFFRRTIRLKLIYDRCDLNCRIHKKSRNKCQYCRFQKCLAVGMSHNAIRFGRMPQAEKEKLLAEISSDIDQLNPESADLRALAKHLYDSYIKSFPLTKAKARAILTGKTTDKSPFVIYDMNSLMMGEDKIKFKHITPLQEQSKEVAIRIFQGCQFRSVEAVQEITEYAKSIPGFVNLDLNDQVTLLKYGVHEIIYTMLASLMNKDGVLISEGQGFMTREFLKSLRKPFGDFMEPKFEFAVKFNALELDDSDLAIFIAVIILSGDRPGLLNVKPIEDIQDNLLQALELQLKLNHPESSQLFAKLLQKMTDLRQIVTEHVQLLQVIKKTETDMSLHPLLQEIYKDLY
Glucocorticoid receptor (Homo sapiens), sequence (P04150 whole entry, looked up): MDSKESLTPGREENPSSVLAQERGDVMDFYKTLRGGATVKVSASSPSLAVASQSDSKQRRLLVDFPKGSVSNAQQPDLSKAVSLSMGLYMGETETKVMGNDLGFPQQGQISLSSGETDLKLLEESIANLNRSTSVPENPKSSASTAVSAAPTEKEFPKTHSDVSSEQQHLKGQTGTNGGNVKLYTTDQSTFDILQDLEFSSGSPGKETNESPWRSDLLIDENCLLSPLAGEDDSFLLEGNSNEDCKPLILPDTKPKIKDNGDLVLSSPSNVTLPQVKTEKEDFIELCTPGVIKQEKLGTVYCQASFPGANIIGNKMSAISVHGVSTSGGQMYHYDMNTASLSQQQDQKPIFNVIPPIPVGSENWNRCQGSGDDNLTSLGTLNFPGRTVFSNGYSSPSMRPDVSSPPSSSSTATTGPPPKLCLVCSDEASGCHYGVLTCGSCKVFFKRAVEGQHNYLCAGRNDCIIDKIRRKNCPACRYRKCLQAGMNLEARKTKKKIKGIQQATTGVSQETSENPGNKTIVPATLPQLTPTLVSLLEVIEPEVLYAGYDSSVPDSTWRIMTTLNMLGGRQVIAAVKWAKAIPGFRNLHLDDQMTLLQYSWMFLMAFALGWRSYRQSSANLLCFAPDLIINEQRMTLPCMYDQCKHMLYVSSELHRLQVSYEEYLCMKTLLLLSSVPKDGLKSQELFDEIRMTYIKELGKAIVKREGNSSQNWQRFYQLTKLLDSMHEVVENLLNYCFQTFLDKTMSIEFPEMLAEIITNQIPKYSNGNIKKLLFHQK
Retinoic acid receptor RXR-alpha (Homo sapiens), sequence (P19793 whole entry, looked up): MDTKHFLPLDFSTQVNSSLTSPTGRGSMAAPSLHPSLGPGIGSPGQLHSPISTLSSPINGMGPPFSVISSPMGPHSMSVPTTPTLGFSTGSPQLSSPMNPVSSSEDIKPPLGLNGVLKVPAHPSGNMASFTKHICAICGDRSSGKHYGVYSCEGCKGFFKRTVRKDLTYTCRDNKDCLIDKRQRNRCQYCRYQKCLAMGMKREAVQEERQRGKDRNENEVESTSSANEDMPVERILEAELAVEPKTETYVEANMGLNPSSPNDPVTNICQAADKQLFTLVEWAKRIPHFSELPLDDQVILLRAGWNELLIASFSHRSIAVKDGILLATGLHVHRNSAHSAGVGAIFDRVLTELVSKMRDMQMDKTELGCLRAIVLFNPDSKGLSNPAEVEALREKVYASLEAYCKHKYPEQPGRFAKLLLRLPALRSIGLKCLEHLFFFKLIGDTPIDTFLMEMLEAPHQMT
Thyroid hormone receptor beta (Homo sapiens), sequence (P10828 whole entry, looked up): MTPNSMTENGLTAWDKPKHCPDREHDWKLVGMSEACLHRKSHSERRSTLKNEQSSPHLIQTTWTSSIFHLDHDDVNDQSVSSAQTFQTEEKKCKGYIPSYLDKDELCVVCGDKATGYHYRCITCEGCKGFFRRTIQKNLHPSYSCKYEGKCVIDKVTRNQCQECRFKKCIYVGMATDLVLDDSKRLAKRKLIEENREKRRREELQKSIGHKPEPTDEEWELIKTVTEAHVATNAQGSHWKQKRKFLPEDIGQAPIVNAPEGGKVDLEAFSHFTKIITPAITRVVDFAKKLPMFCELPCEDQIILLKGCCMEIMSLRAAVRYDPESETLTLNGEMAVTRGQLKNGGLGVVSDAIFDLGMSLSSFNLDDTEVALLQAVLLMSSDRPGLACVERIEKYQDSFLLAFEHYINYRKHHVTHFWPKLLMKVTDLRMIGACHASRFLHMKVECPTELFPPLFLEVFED
Vitamin D3 receptor (Homo sapiens), sequence (P11473 whole entry, looked up): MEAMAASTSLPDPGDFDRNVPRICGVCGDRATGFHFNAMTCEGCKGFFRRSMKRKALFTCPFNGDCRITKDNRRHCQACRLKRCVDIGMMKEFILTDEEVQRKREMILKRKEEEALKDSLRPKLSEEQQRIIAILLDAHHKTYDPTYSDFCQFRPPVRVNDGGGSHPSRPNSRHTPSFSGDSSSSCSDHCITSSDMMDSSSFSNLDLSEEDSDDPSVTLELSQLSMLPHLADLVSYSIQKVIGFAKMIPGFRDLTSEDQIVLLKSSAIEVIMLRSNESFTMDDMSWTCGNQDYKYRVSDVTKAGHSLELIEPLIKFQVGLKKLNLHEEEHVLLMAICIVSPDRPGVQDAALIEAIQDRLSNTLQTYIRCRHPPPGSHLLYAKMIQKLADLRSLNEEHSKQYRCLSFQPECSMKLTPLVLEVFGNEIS

On to `COCCO`, for which the activation in assay [1] was 2.41% (inactive) and 1.59% (inactive); in assay [10], 0.424% (inactive) and -0.727% (inactive); in assay [11], -1.11% (inactive) and -0.165% (inactive). Further, the Potency result in [2], in assay [5], in [13] and in assay [16] was “inactive” in each case. Moreover, the max response is 37% in [3]; -5.91% and 1.76% in [7]; -8.45% and -6.73% in assay [8]; 16.3% (inactive) and -4.97% (inactive) in [9]; -2.01% (inactive) and -0.724% (inactive) in assay [12]; -7.73% (inactive) and 3.37% (inactive) in [14]. For the same molecule, in assay [15], the max response is -2.14% (inactive) and 3.11% (inactive). The result in assay [4] and in assay [6] was inactive.

In the case of `CC(C)(N=C=O)c1cccc(C(C)(C)N=C=O)c1`, the activation in assay [1] is 9.9% (inactive); in assay [18], -0.946% (inactive); in assay [11], 0.551% (inactive). The Potency entry in assay [2], in assay [5], in assay [17], in assay [13] and in [16] was “inactive” in each case. Moreover, the max response in [3] is 9.94%; in assay [7] it was 8.92%; in assay [8] it was -4.03%; in assay [9] it was -29.1% (inactive); in [14], -5.26% (inactive); in assay [15], -12% (inactive). Besides, the max response in [19] was 4.49% (inactive). Besides, the result in assay [4] and in [6] was inactive.

Consider `C=CC(=O)OCCOc1ccccc1`, for which the values for the activation in assay [1], in [10] and in [11] were -7.33% (inactive), 0.464% (inactive) and -0.084% (inactive), respectively. Further, the Potency entry in [2], in assay [5], in [17] and in assay [16] was “inactive” in each case. Also, the max response in assay [3] is -44.3%; in [8], -0.297%; in assay [9], -20.4% (inactive); in [12], -0.522% (inactive); in assay [14], -16.9% (inactive); in [15], -15.9% (inactive). Further, the max response in assay [19] was 2.62% (inactive). The outcome in [4], in [6] and in [20] was inactive.

With `O=C1CCC(C2CCCCC2)CC1`, the Potency result in assay [2], in assay [17], in assay [13] and in [16] was “inactive” throughout. The result in [4], in assay [6] and in [20] was inactive. In addition, the max response in [7] was -15.9%; in assay [8] it was -11.9%; in [9], -6.4% (inactive); in assay [12], -1.16% (inactive); in assay [14], -5.5% (inactive); in assay [19], -0.198% (inactive). Moreover, the activation is -4.16% (inactive) in assay [10], -1.09% (inactive) in [18] and -0.377% (inactive) in assay [11].

Take `CCCCCCC(O)CCCCCCCCCCC(=O)OC` (stereo not given): the activation was -20.2% (inactive) in [1], 0.349% (inactive) in [10] and -0.158% (inactive) in assay [18]. Further, the Potency result in assay [2], in [17], in assay [13] and in assay [16] was “inactive” each time. Besides, the max response is 18.1% in [3]; -11.4% in assay [7]; 9.9% (inactive) in [14]; -0.436% (inactive) in assay [15]; -2.07% (inactive) in [19]. The result in [6] and in assay [20] was inactive. In addition, in assay [12], the Potency is 20 µM (active).

As to `CCOCCOCCOCC`, the activation in assay [1] was -5.25% (inactive); in assay [10], -1.74% (inactive); in assay [18] it was -0.223% (inactive); in [11], 0.117% (inactive). Further, the Potency entry in assay [2], in assay [5], in assay [17] and in [16] was “inactive” in each case. The max response was 12.8% in assay [3]; -3.22% in [7]; -7.04% in assay [8]; -12.1% (inactive) in assay [9]; -2.34% (inactive) in assay [12]; -4.14% (inactive) in [14]. For the same molecule, the max response in assay [15] is -13.3% (inactive); in assay [19] it was 1.72% (inactive). For the same molecule, the result in assay [4], in assay [6] and in assay [20] was inactive.
